Screening data (PubChem BioAssay)
Rows were chosen to be rich in hits. Some 2.8% of all compounds tested hit in one or more screens of this group.
SENP8 block-1 – SENP8 protease inhibitors, primary screen, biochemical, luminescence. hit rate 1.2% among 330,000. inhibition, % at 10 µM. purified SENP8, Z-RLRGG-aminoluciferin cleavage. Sentrin-specific protease 8 (Homo sapiens), Q96LD8; in the data active means inhibition above about 50%
SENP8 block-2 – human SENP8 protease inhibitors, primary screen, biochemical, fluorescence, Nedd8 protein substrate, uHTS; inhibition, % at 20 µM; AID 602440, 2012; recombinant SENP8; hit rate 0.64% among 360,000; in the data active means inhibition mostly above about 40%, no sharp cut-off; inactive means mostly below about 27%
SENP6 inh – SENP6 protease inhibitors, primary screen, biochemical, luminescence, uHTS | Sentrin-specific protease 6 (Homo sapiens), Q9GZR1 | Recombinant SENP6 catalytic domain, aminoluciferin luminescence | inhibition, % at 10 µM | hit rate 1.8% among 330,000 | AID 2599, 2010;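 active means inhibition above about 50% at the single tested dose, limit read from the data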;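 further: plate controls were DMSO wells with enzyme for no effect and DMSO wells lacking enzyme for full effect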
Target sequence (Q9GZR1 628-1112 limits assumed): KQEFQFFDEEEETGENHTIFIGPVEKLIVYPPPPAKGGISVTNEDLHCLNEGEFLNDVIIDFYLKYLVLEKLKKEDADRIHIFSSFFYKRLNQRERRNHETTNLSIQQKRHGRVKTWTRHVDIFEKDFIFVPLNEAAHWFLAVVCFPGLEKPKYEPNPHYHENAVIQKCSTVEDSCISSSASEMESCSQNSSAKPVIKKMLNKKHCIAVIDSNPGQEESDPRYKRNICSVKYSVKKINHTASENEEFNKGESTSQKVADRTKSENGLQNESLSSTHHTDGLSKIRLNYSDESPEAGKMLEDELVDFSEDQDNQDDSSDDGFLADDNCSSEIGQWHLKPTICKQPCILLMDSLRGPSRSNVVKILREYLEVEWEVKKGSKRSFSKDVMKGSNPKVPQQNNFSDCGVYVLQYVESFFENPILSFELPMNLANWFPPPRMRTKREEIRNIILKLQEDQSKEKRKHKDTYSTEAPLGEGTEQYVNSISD
HSP90 refold inh – HSP90 inhibitors, primary screen, cell lysate, luminescence. Heat shock protein HSP 90 (rabbit reticulocyte lysate; luciferase refolding). hit rate 0.91% among 290,000. inhibition, % at 5.6 µM. Rabbit reticulocyte lysate, luciferase refolding luminescence, 3 h;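 active means inhibition above the screen-wide mean plus 3 SD, computed separately per campaign, cut at about 16% in these data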;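 further: 0% = DMSO wells and 100% = 60 µM geldanamycin wells; inhibitors lower the luminescence because luciferase stays unfolded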
SENP7 block – SENP7 protease inhibitors, primary screen, biochemical, luminescence, uHTS. hit rate 1.5% among 330,000. Sentrin-specific protease 7 (Homo sapiens), Q9BQF6. inhibition, % at 5 µM. recombinant SENP7, Z-RLRGG-aminoluciferin luminescence, 40 min;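 active means inhibition above about 50% at the single test dose, limit read from the data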;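 further: plate controls were DMSO with enzyme for no effect and no enzyme buffer wells for full effect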
HSP90 confirm – HSP90 inhibitors, confirmation, cell lysate, luminescence; hit rate 64% among 2,300; shares compounds with HSP90 refold inh; inhibition, % at 5.9 µM; rabbit reticulocyte lysate, luciferase refolding luminescence, 3 h; AID 1846, 2009; in the data active means inhibition above about 18%;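 further: 0% = vehicle wells and 100% = reference inhibitor wells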
luciferase ctr – firefly luciferase inhibitors, HSP90 counter-screen, confirmation, artefact control for HSP90 inhibitor project, biochemical, luminescence, triplicate | shares compounds with HSP90 refold inh | purified native firefly luciferase | inhibition, % at 5.9 µM | hit rate 48% among 2,300;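 active means inhibition above the mean inhibition of all tested sample wells plus 3 SD, cut at about 10% in these data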;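 further: 0% = DMSO with luciferase and 100% = wells lacking luciferase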
An asterisk follows results filed as active.

For O=C1CC(c2cccnc2)=NN1c1ccccc1 the results were SENP8 block-1 2, SENP8 block-2 18, SENP6 inh 17, HSP90 refold inh 28*, SENP7 block 18, HSP90 confirm 3 and luciferase ctr 0.
For CCC(CO)(C(=O)OC1CC2CCC(C1)N2C)c1ccccc1 (stereo not drawn) the results were SENP8 block-1 -7, SENP8 block-2 33, SENP6 inh -6, HSP90 refold inh 12 and SENP7 block 7.
COc1cc(O)c(C(=O)O)c(-c2cc(O)c(O)cc2C)c1 was read as SENP8 block-1 6, SENP8 block-2 66*, SENP6 inh 11 and SENP7 block -3.
`Cn1ncnc2c(=O)n(C)c(=O)nc1-2` gave SENP8 block-1 96*, SENP8 block-2 101*, SENP6 inh 95* and SENP7 block 96*.
Screening CCN1CCN(C(=O)COc2ccc(S(=O)(=O)N3CCOCC3)cc2Cl)CC1 returned SENP8 block-1 -11, SENP8 block-2 8, SENP6 inh -27, HSP90 refold inh -1 and SENP7 block -9.
Screening Cc1ccc(OCCOc2cccc(C=C3C(=O)NC(=O)NC3=O)c2)c(C)c1 returned SENP8 block-1 -1, SENP8 block-2 14, SENP6 inh 10, HSP90 refold inh 23*, SENP7 block 5, HSP90 confirm 39* and luciferase ctr 17*.
For CN(C)CP(=O)(O)CN(C)C=O the results were SENP8 block-1 -3, SENP8 block-2 13, SENP6 inh -18, HSP90 refold inh -3 and SENP7 block 5.
CC1(C)C2([N+](=O)[O-])CN3CC1([N+](=O)[O-])CN(C2)C3c1cccnc1 (stereo not drawn) was read as SENP8 block-1 -4, SENP8 block-2 12, SENP6 inh -7, HSP90 refold inh 0 and SENP7 block -6.
CN(C)C(=O)Oc1ccc(OC(=O)N(C)C)cc1 was read as SENP8 block-1 4, SENP8 block-2 7, SENP6 inh -6, HSP90 refold inh 1 and SENP7 block 4.
For CN1CCN2c3ccc(N)cc3CC3(C(=O)NC(=O)NC3=O)C2C1 (stereo not drawn) the results were SENP8 block-2 11, HSP90 refold inh 20*, HSP90 confirm -1 and luciferase ctr -15.
CCCCCCOc1ccc(CN2CCN(C)CC2)cc1 was read as SENP8 block-1 1, SENP8 block-2 16, SENP6 inh -5, HSP90 refold inh 19*, SENP7 block -5, HSP90 confirm 39* and luciferase ctr 25*.
For COC(=O)C1=C(c2ccc(Cl)c(C(F)(F)F)c2)C[C@@H]2CC[C@H]1N2C(=O)NCC1CC1 the results were SENP8 block-1 11, SENP8 block-2 23, SENP6 inh 1 and SENP7 block -3.
For O=C1/C(=C\c2cc3c(cc2Cl)OCO3)N2CCC1CC2 the results were SENP8 block-1 -12, SENP8 block-2 7, SENP6 inh 6, HSP90 refold inh -6 and SENP7 block -3.
Screening C=CCn1c(O)c(/C(C)=N/N2CCN(C)CC2)c(=O)[nH]c1=O returned SENP8 block-1 -9, SENP8 block-2 6, SENP6 inh -8, HSP90 refold inh 22*, SENP7 block -8, HSP90 confirm -6 and luciferase ctr -7.
Screening CCOc1cc2c(cc1OCC)-n1cccc1C(c1ccc(F)c(OC)c1)NC2 (stereo not drawn) returned SENP8 block-1 -7, SENP8 block-2 3, SENP6 inh -59, HSP90 refold inh -3 and SENP7 block -7.
`Cc1ccc(S(=O)(=O)CC(=O)c2cc(C)c(OC(=O)N(C)C)c(C)c2)cc1` gave SENP8 block-1 -6, SENP8 block-2 10, SENP6 inh 5, HSP90 refold inh 1 and SENP7 block 3.
For CCc1ccc(CNCCc2c[nH]c3ccccc23)cc1 the results were SENP8 block-1 -2, SENP8 block-2 5, SENP6 inh -15, HSP90 refold inh 19*, SENP7 block 7, HSP90 confirm 1 and luciferase ctr -4.
COC(=O)C1=C(c2ccc(F)cc2F)C[C@@H]2CC[C@H]1N2C(=O)NC(C)C was read as SENP8 block-1 3, SENP8 block-2 7, SENP6 inh 5 and SENP7 block 10.
For COc1ccc(C[C@@H]2c3cc(O)c(OC)cc3CCN2C)cc1O the results were SENP8 block-1 -3, SENP8 block-2 9, SENP6 inh -4, HSP90 refold inh 7 and SENP7 block -6.
C[n+]1c(-c2ccccc2)c2cc(N)ccc2c2ccc(N)cc21 was read as SENP8 block-1 93*, SENP8 block-2 95*, SENP6 inh 82*, HSP90 refold inh 39*, SENP7 block 95*, HSP90 confirm 9 and luciferase ctr 2.
CCn1nc(-c2ccccc2)nc2c(=O)n(C)c(=O)nc1-2 was read as SENP8 block-1 92*, SENP8 block-2 17, SENP6 inh 89*, HSP90 refold inh 83* and SENP7 block 96*.
Cc1ccc(CN2CCN(Cc3ccccc3)CC2)cc1 was read as SENP8 block-1 4, SENP8 block-2 10, SENP6 inh 3, HSP90 refold inh 5 and SENP7 block 5.
For CCOP(=O)(OCC)c1cccc(OP(=O)(c2cccc([N+](=O)[O-])c2)c2cccc([N+](=O)[O-])c2)c1 the results were SENP8 block-1 -8, SENP8 block-2 28, SENP6 inh -20, HSP90 refold inh 3 and SENP7 block -3.
Screening Cc1ccccc1-n1c(O)c(/C=N/NC(=O)c2ccccc2O)c(=O)[nH]c1=S returned SENP8 block-1 19, SENP8 block-2 -312, SENP6 inh 4, HSP90 refold inh 21*, SENP7 block 1, HSP90 confirm 52* and luciferase ctr 48*.
For CCOC(=O)c1c(C)[nH]c(C)c1C(=O)C(Cc1ccccc1)N(C)C (stereo not drawn) the results were SENP8 block-1 -2, SENP8 block-2 6, SENP6 inh 1, HSP90 refold inh 22*, SENP7 block 3, HSP90 confirm -1 and luciferase ctr -6.
For COc1ccc(N=Cc2c(O)n(Cc3cccs3)c(=O)[nH]c2=O)cc1 the results were SENP8 block-1 -4, SENP8 block-2 -170, SENP6 inh -5, HSP90 refold inh 3 and SENP7 block -12.
CCN(CC)C(=O)c1ccc2c(c1)C1C(Cl)C(Sc3ccccc3[N+](=O)[O-])CC1C(C(=O)O)N2 (stereo not drawn) was read as SENP8 block-1 14, SENP8 block-2 44*, SENP6 inh 12, HSP90 refold inh 2 and SENP7 block 6.
For CC(=O)Nc1ccc(S(=O)(=O)N2Cc3ccccc3-n3nncc3C2)cc1 the results were SENP8 block-2 1.
